# Assay results reported in PubChem BioAssay (Tox21).
# Values without a mark were called inactive. Inconclusive results are not listed. A call without a number means that no potency is given here. Calls of active or inactive are those of the source. Unless noted, calls come from the whole dose curve; as a rule, active = well fitted curve in the direction sought with a large enough effect in the repeat runs; inconclusive = weak or mixed curves; inactive = no such curve, though single readings can be large; an effect the other way counts as inactive or inconclusive.
# Assays:
# [1] = qHTS assay for small molecules that induce genotoxicity in human embryonic kidney cells expressing luciferase-tagged ATAD5 (AID 651632); note: nearly all actives have a fitted effect of over 15% in size; note: potency is the fitted concentration of half-maximal effect
# How it was run: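 A rise in luciferase signal from ATAD5-tagged HEK293T cells marks genetic stress. Cells were exposed to compounds for 16 hr at 37C, 5% CO2, then luciferase was quantified after a 30 min room-temperature incubation with Amplite.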
# [2] = qHTS assay for small molecule agonists of the p53 signaling pathway - cell viability (AID 651633; calls by dose curve; note: nearly all actives have a fitted effect of over 30% in size; note: potency is the fitted concentration of half-maximal effect)
# How it was run: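 p53RE-bla cells were treated with compound for 16 hours at 37 C. Cytotoxicity was then measured as CellTiter-Glo luminescence after 30 min at room temperature.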
# [3] = qHTS assay for small molecule disruptors of the mitochondrial membrane potential - cell viability (AID 720634; calls by dose curve;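 note: human HepG2 liver cancer cells; series mostly up to about 83 µM; nearly all actives have a fitted effect of over 20% in size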)
# How it was run: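 Cytotoxicity was quantified from ATP content by CellTiter-Glo luminescence in the same wells as the MMP dye read-out. HepG2 (2,000 cells/well) were plated overnight and exposed to compounds for 1 hr at 37 C.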
# [4] = qHTS assay to test for compound auto fluorescence at 590 nm (red) in HepG2 cells (AID 720674)
# How it was run: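 Seeding: 2,000 HepG2 cells/well, MEM/10% FBS, overnight 37 C. Dosing: compound vs DMSO. Incubation: 1 hr, 37 C, 5% CO2. Read: fluorescence 540 ex/590 em, Rose Bengal sodium as red reference.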
# [5] = qHTS assay to test for compound auto fluorescence at 535 nm (green) in HepG2 cells (AID 720675)
# [6] = qHTS assay to test for compound auto fluorescence at 460 nm (blue) in HEK293 cells (AID 720678); note: potency is the fitted concentration of half-maximal effect
# How it was run: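 Intrinsic compound fluorescence is recorded in live HEK293 cultures after overnight incubation at 37C, 5% CO2, using excitation 405 nm and emission 460 nm. Values are referenced to triamterene.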
# [7] = qHTS assay to test for compound auto fluorescence at 590 nm (red) in HEK293 cells (AID 720679)
# How it was run: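 Red autofluorescence, HEK293 cells: 2,000 cells/well; attach 4-5 hr 37C; add 23 nL cpd or DMSO; incubate o/n 37C 5% CO2; read Ex540/Em590; Rose Bengal sodium reference.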
# [8] = qHTS assay for small molecules that induce genotoxicity in human embryonic kidney cells expressing luciferase-tagged ATAD5 - cell viability (AID 651634; calls by dose curve; note: nearly all actives have a fitted effect of over 25% in size)
# How it was run: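 Cytotoxicity counter-readout: after 15.5 hr compound treatment at 37C, live-cell protease activity in ATAD5-luciferase HEK293T cells measured by CellTiter-Fluor fluorescence, 30 min development at 37C.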
# [9] = qHTS assay for small molecule disruptors of the mitochondrial membrane potential (AID 720635); note: potency is the fitted concentration of half-maximal effect
# How it was run: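 HepG2 cells exposed to compound 1 hr at 37C, then Mito-MPS dye 30 min. Ratio read of aggregate (540/590 nm) versus monomer (490/535 nm) fluorescence.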
# Tags give direction and shape of the fitted curve or compound fluorescence and quenching.
Structure (SMILES),Potency [1],Potency [2],Potency [3],"fluorescence, relative to Rose Bengal [4]","fluorescence, % of fluorescein control [5]","fluorescence, % of triamterene [6]","fluorescence, % of fluorescent control [7]",Potency [8],outcome [5],Potency [6],outcome [4],outcome [7],Potency [9]
CCN(CCCCOC(=O)c1ccc(OC)c(OC)c1)C(C)Cc1ccc(OC)cc1 (stereo not given),inactive,inactive,inactive,0.21% [at 18.6 µM],0.0889% [at 18.6 µM],0.0022% [at 18.6 µM],-0.338% [at 18.6 µM],–,–,–,–,–,–
C[Si](C)(C)O[Si](C)(C)O[Si](C)(C)C,inactive,inactive,–,–,–,–,–,inactive,inactive,inactive,–,–,–
CCCCOc1ccc(N)cc1,inactive,inactive,–,–,–,–,–,inactive,inactive,inactive,inactive,–,–
C=C(C)C(=O)OCCCCCCCCCCOC(=O)C(=C)C,inactive,inactive,inactive,–,–,–,–,inactive,inactive,inactive,inactive,inactive,–
O=C1c2ccccc2C(=O)C1c1ccc2ccccc2n1,0.0762 µM (active),inactive,–,–,–,–,–,inactive,inactive,inactive,inactive,inactive,0.34 µM (active)
Cc1ccc(NC=O)c(C)c1,inactive,inactive,inactive,–,–,–,–,–,inactive,inactive,–,inactive,–
Nc1ccc(C(=O)Oc2ccccc2)c(O)c1,9.44 µM (active),inactive,–,–,–,–,–,inactive,inactive,inactive,inactive,–,29.8 µM (active)
CC(O)CN (stereo not given),inactive,inactive,–,–,–,–,–,inactive,inactive,inactive,–,inactive,–
CCCCC(CC)COCCC#N (stereo not given),inactive,inactive,inactive,–,–,–,–,inactive,inactive,inactive,inactive,inactive,–
CCCCCCCCC(=O)OCC(C)OC(=O)CCCCCCCC (stereo not given),inactive,inactive,inactive,–,–,–,–,–,inactive,inactive,inactive,inactive,–
COc1ccc(C(=O)Nc2ccccc2)cc1[N+](=O)[O-],inactive,inactive,–,–,–,–,–,inactive,inactive,inactive,inactive,inactive,2.75 µM (active)
CC[C@H](NC(C)C)[C@H](O)c1ccc(O)c2[nH]c(=O)ccc12,inactive,inactive,inactive,–,–,–,–,–,inactive,11.2 µM [fluorescent] (active),inactive,inactive,inactive
CC1(C)[C@@H]2CC[C@]3(C2)[C@@H]1C(=O)CCC3(C)C,inactive,inactive,–,–,–,–,–,inactive,inactive,inactive,inactive,inactive,inactive
O=C(O)c1ccccc1-n1cc(C(=O)O)c(=O)c2cc(Nc3c(F)cc(F)cc3Cl)c(Cl)cc21,inactive,inactive,–,–,–,–,–,inactive,inactive,inactive,inactive,–,–
CC/C=C/CCO,inactive,inactive,inactive,–,–,–,–,–,inactive,inactive,inactive,inactive,–
O=C(N[C@@H](Cc1ccccc1)[C@@H](O)C(=O)N1C[C@@H](O)[C@@H](O)C1)c1cc2cc(Cl)ccc2[nH]1,inactive,inactive,inactive,–,–,–,–,inactive,inactive,inactive,–,–,–
CC(=O)c1ccc(Cl)c(Cl)c1Cl,inactive,inactive,inactive,–,–,–,–,inactive,inactive,inactive,inactive,inactive,–
O=Cc1ccc(Cl)c([N+](=O)[O-])c1,inactive,inactive,–,–,–,–,–,inactive,inactive,inactive,inactive,inactive,–
Nc1ccccc1Nc1ccccc1,inactive,–,inactive,–,–,–,–,–,inactive,inactive,inactive,inactive,–
CC(C)(C)c1ccc(CCC=O)cc1,inactive,–,inactive,–,–,–,–,–,inactive,inactive,inactive,–,inactive
CC(C)CCCCCCCOC(=O)c1ccc(C(=O)OCCCCCCCC(C)C)c(C(=O)OCCCCCCCC(C)C)c1,inactive,–,–,–,–,–,–,inactive,inactive,inactive,inactive,inactive,inactive
COc1ccc(/C=C/c2cc(OC)cc(=O)o2)cc1,–,inactive,inactive,–,–,–,–,–,inactive,inactive,inactive,inactive,inactive
O=C(O)c1ccc2c(c1)nc(C(=O)NC1CCN(C3CC3)CC1)n2Cc1cc(-c2ccc(Cl)s2)on1,inactive,–,inactive,0.429% [at 18.6 µM],-0.0395% [at 18.6 µM],0.0005% [at 18.6 µM],0.147% [at 18.6 µM],inactive,–,–,–,–,–
CCCOC(C)=O,inactive,–,inactive,–,–,–,–,inactive,inactive,inactive,inactive,–,–
C=CC(C)CCC=C(C)C (stereo not given),inactive,–,inactive,–,–,–,–,inactive,inactive,inactive,–,–,–
CCCc1ccc(OC)cc1,inactive,–,inactive,–,–,–,–,inactive,inactive,inactive,inactive,inactive,inactive
CCCc1nc(C)c2c(=O)[nH]c(-c3cc(S(=O)(=O)N4CCN(CC)CC4)ccc3OCC)nn12,inactive,–,inactive,–,–,–,–,inactive,inactive,inactive,inactive,–,inactive
Cc1nc2sccn2c(=O)c1CCN1CCC(=C(c2ccc(F)cc2)c2ccc(F)cc2)CC1,inactive,–,–,–,–,–,–,inactive,inactive,inactive,inactive,inactive,–

Structure (SMILES),Potency [1],Potency [2],Potency [3],"fluorescence, relative to Rose Bengal [4]","fluorescence, % of fluorescein control [5]","fluorescence, % of triamterene [6]","fluorescence, % of fluorescent control [7]",Potency [8],outcome [5],Potency [6],outcome [4],outcome [7],Potency [9]
O=C(NC1CCN(CCc2c[nH]c3ccccc23)CC1)c1ccccc1,inactive,–,inactive,–,–,–,–,inactive,inactive,inactive,inactive,inactive,–
CC(C)=CCC[C@H](C)CCO,inactive,–,–,–,–,–,–,inactive,inactive,inactive,inactive,inactive,–
O=c1c2ccccc2oc2ccccc12,inactive,–,–,–,–,–,–,inactive,inactive,inactive,inactive,inactive,inactive
CC(C(=O)O)c1ccc(/C=C2\CCCCC2=O)cc1 (stereo not given),–,inactive,inactive,–,–,–,–,inactive,inactive,inactive,inactive,inactive,–
COc1ccc(CN(CCN(C)C)c2ncccn2)cc1,–,inactive,inactive,–,–,–,–,–,inactive,inactive,inactive,inactive,–
CC(=O)Oc1cccc2c1C(=O)c1c(OC(C)=O)cc(C(=O)O)cc1C2=O,inactive,–,–,–,–,–,–,inactive,inactive,inactive,inactive,inactive,13.3 µM (active)
Cc1c(Cl)cccc1[N+](=O)[O-],inactive,inactive,–,–,–,–,–,–,inactive,inactive,–,inactive,–
Cc1c(-c2cccnc2)c2ccccc2n1CCCCC(=O)O,inactive,–,inactive,–,–,–,–,inactive,inactive,inactive,inactive,inactive,–
C1=COCCC1,inactive,inactive,inactive,–,–,–,–,–,inactive,inactive,–,inactive,–
CC(C)C/C=C(\C=O)c1ccccc1,inactive,–,inactive,–,–,–,–,inactive,inactive,inactive,inactive,inactive,–
CC(C(=O)O)c1ccc2c(c1)Cc1cccnc1O2 (stereo not given),inactive,–,inactive,–,–,–,–,inactive,inactive,inactive,inactive,inactive,–
COC(=O)C(C)(C)C,inactive,–,inactive,–,–,–,–,inactive,inactive,inactive,inactive,inactive,inactive
OCCOc1cccc(OCCO)c1,inactive,–,inactive,–,–,–,–,inactive,inactive,inactive,inactive,inactive,inactive
Cc1ccc2c(Cl)cc(Cl)c(O)c2n1,5.96 µM (active),0.944 µM (active),–,–,–,–,–,–,inactive,inactive,inactive,inactive,–
CCCC1CCOC(C)S1 (stereo not given),inactive,–,inactive,–,–,–,–,inactive,inactive,inactive,inactive,inactive,inactive
O=[N+]([O-])c1ccc(Cl)cc1Cl,inactive,–,inactive,–,–,–,–,inactive,inactive,inactive,inactive,inactive,–
O=c1[nH]nc(-c2ccc([N+](=O)[O-])o2)o1,inactive,–,–,–,–,–,–,–,inactive,inactive,inactive,inactive,–
O=C(O)c1cccnc1Nc1cccc(C(F)(F)F)c1,inactive,–,–,–,–,–,–,–,inactive,inactive,inactive,inactive,11.9 µM (active)
O=C1c2ccccc2C(=O)c2c1ccc(O)c2O,inactive,–,inactive,–,–,–,–,–,inactive,inactive,inactive,inactive,9.44 µM (active)
c1ccc(-c2ccc(-c3ccccc3)cc2)cc1,–,inactive,–,-0.399% [at 18.6 µM],-0.0708% [at 18.6 µM],-0.0124% [at 18.6 µM],0.554% [at 18.6 µM],inactive,–,–,–,–,–
CCOc1ccc2c(c1)C(C)CC(C)(C)N2 (stereo not given),inactive,–,inactive,–,–,–,–,–,inactive,inactive,–,inactive,–
NC(=O)c1ccccc1C(N)=O,inactive,–,inactive,–,–,–,–,inactive,inactive,inactive,inactive,inactive,–
c1ccc(CN(Cc2ccccc2)Cc2ccccc2)cc1,inactive,–,inactive,–,–,–,–,inactive,inactive,inactive,inactive,inactive,–
CC(=O)S[C@H](C(=O)N[C@H]1Cc2ccccc2[C@H]2CCC[C@@H](C(=O)O)N2C1=O)C(C)C,inactive,–,inactive,–,–,–,–,inactive,inactive,inactive,inactive,inactive,inactive
NC(=O)c1cc[n+](CC2=C(C(=O)[O-])N3C(=O)[C@@H](NC(=O)Cc4cccs4)[C@H]3SC2)cc1,inactive,–,inactive,–,-0.0242% [at 18.6 µM],0.803% [at 18.6 µM],0.0624% [at 18.6 µM],–,–,–,–,–,–
O=C(Nc1ccc2c(c1)Cc1ccccc1-2)C(F)(F)F,inactive,–,–,–,–,–,–,inactive,inactive,inactive,inactive,inactive,17.2 µM (active)
CCCCCCCCNC,inactive,–,inactive,–,–,–,–,inactive,inactive,inactive,inactive,–,inactive
